The source of these data is PMC7862700, “An all-to-all approach to the identification of sequence-specific readers for epigenetic DNA modifications on cytosine”.

Holding throughout (assay): DAPPL (digital affinity profiling via proximity ligation, sequencing); 10 mM Tris-HCl pH 7.5, 50 mM NaCl, 1 mM DTT, 4% glycerol, room temperature, 30 min; GST-TFs on glutathione beads, 16-mer random dsDNA library, 0.1% formaldehyde crosslink after washing; high values mean tight binding
The target of one experiment is T1, FLI1 (Homo sapiens, UniProt Q01543 1-452).
T1 sequence: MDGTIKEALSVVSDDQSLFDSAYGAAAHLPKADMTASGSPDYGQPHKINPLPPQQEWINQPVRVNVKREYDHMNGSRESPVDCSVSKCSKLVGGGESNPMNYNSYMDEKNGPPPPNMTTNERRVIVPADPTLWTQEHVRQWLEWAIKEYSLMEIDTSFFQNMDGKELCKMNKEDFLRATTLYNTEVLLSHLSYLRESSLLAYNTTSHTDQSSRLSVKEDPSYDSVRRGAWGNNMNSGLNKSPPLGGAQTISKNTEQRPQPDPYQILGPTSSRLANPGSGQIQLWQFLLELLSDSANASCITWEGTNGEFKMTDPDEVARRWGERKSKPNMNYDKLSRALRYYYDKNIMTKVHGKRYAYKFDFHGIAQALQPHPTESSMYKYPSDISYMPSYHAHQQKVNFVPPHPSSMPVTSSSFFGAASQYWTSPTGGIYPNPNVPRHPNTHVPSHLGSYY
The conditions noted are these: protein: recombinant; tags: N-terminal GST; dsDNA, one strand shown. The procedure, abridged:
(§1)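 Human transcription factors were made in yeast as GST fusions, captured on glutathione beads and barcoded with DNA. With a tag-only sample included, the pool was incubated with 200 nmole of a random double-stranded 16-mer DNA library in Tris/NaCl/DTT/glycerol buffer at room temperature for 30 min, then crosslinked with 0.1% formaldehyde after washing, ligated by proximity, amplified and sequenced. For binding signal, each hexamer's read frequency for a factor is divided by its frequency for the tag-only sample.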

Another experiment deals with T2, ELK1 (Homo sapiens, UniProt P19419 1-428).
T2 sequence: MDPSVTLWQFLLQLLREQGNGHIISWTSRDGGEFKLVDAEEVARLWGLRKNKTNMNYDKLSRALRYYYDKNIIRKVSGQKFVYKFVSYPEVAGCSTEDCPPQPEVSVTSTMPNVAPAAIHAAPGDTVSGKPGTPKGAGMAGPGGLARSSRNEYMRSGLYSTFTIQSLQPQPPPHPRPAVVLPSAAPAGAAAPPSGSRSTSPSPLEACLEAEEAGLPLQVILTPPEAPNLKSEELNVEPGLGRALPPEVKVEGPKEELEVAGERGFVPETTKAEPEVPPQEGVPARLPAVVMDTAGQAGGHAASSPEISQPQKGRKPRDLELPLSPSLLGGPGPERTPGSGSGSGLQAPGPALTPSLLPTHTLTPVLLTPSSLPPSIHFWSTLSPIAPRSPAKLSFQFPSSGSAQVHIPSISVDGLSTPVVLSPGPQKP
The conditions noted are these: protein: recombinant; tags: N-terminal GST; dsDNA, one strand shown. The essentials: as §1

For another experiment, the target named is T3, GABPA (Homo sapiens, UniProt Q06546 1-454).
T3 sequence: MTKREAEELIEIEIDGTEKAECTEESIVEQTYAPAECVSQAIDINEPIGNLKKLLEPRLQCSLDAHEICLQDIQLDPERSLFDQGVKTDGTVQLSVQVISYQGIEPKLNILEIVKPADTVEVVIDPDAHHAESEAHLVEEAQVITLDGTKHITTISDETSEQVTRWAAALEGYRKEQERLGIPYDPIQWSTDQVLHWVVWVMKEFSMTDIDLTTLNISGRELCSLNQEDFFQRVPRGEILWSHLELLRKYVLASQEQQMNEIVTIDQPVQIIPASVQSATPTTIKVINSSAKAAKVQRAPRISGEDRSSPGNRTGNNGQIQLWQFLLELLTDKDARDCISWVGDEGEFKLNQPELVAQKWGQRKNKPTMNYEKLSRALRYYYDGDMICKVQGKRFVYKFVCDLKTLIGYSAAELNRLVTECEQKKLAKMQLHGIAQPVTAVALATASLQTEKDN
Particulars: protein: recombinant; tags: N-terminal GST; dsDNA, one strand shown. The procedure, abridged:
as §1

For a further experiment, the target named is T4, ERG (Homo sapiens, UniProt P11308 1-479).
T4 sequence: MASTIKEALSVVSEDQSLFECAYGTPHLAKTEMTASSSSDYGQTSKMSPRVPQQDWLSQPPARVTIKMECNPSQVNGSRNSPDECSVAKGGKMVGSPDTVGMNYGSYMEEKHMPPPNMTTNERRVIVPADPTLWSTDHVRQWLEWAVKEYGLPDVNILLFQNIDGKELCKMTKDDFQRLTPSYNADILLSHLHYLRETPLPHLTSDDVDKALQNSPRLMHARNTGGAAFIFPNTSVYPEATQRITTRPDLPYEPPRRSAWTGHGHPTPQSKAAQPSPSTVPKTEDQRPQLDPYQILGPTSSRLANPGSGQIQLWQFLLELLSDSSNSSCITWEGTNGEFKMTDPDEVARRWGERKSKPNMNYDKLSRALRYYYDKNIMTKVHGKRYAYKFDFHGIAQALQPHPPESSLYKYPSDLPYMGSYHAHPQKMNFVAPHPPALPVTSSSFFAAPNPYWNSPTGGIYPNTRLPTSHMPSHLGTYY
The conditions noted are these: protein: recombinant; tags: N-terminal GST; dsDNA, one strand shown. The procedure, abridged: as §1

The next experiment has as its target ELF1 (Homo sapiens, UniProt P32519 1-619). The conditions noted are these: protein: recombinant; tags: N-terminal GST; dsDNA, one strand shown. The essentials: as §1
The target of the next experiment is T5, EHF (Homo sapiens, UniProt Q9NZC4 1-300).
T5 sequence: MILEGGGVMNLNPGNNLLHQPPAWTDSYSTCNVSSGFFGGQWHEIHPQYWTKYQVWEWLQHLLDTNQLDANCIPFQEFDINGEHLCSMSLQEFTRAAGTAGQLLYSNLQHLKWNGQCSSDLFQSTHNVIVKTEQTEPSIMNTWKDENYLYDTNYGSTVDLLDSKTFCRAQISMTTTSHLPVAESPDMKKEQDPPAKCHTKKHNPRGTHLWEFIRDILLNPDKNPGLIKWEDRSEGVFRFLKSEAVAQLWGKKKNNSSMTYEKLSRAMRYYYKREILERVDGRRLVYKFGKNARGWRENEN
Particulars: protein: recombinant; tags: N-terminal GST; dsDNA, one strand shown. The procedure, abridged:
as §1

The target of a further experiment is SPI1 (Homo sapiens, UniProt P17947 1-270). Particulars: protein: recombinant; tags: N-terminal GST; dsDNA, one strand shown. The procedure, abridged:
as §1

The target of another experiment is SPIB (Homo sapiens, UniProt Q01892 1-262). The conditions noted are these: protein: recombinant; tags: N-terminal GST; dsDNA, one strand shown. The essentials: as §1
Sequence of SPIB (Q01892 whole entry): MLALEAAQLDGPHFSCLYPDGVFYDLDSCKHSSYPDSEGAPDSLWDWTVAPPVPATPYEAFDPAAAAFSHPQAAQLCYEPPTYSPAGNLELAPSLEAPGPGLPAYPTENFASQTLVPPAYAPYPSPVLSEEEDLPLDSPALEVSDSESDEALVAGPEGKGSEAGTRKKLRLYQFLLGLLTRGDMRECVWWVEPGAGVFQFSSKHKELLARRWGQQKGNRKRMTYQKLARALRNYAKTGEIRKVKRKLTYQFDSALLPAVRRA
Another experiment deals with T6, ELK3 (Homo sapiens, UniProt P41970 1-407).
T6 sequence: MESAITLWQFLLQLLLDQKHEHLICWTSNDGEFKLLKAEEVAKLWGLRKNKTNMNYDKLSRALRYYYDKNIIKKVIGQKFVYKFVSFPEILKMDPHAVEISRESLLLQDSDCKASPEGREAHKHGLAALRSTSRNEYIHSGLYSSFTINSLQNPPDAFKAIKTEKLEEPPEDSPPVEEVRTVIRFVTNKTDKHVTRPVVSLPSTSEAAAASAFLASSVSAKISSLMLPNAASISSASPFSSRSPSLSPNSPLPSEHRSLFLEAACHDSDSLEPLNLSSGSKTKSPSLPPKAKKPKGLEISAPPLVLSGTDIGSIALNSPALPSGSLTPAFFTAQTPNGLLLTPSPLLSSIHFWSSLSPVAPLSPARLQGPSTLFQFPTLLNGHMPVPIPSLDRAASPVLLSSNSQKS
Particulars: protein: recombinant; tags: N-terminal GST; dsDNA, one strand shown. The essentials:
as §1

In the next experiment the target is T7, FEV (Homo sapiens, UniProt Q99581 1-238).
T7 sequence: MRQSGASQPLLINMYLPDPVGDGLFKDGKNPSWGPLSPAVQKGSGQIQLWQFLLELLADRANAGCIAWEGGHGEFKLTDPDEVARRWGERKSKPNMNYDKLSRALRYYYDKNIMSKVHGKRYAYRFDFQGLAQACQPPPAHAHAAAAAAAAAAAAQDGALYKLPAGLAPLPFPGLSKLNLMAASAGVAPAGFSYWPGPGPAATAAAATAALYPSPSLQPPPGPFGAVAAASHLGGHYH
The conditions noted are these: protein: recombinant; tags: N-terminal GST; dsDNA, one strand shown. The essentials: as §1

The next experiment concerns the target ETV5 (Homo sapiens, UniProt P41161 1-510). The conditions noted are these: protein: recombinant; tags: N-terminal GST; dsDNA, one strand shown. The procedure, abridged:
as §1

The target in another experiment is HSF1 (Homo sapiens, UniProt Q00613 1-529). Particulars: protein: recombinant; tags: N-terminal GST; chain copies: 3; dsDNA, one strand shown. The procedure, abridged: as §1
Sequence of HSF1 (Q00613 whole entry): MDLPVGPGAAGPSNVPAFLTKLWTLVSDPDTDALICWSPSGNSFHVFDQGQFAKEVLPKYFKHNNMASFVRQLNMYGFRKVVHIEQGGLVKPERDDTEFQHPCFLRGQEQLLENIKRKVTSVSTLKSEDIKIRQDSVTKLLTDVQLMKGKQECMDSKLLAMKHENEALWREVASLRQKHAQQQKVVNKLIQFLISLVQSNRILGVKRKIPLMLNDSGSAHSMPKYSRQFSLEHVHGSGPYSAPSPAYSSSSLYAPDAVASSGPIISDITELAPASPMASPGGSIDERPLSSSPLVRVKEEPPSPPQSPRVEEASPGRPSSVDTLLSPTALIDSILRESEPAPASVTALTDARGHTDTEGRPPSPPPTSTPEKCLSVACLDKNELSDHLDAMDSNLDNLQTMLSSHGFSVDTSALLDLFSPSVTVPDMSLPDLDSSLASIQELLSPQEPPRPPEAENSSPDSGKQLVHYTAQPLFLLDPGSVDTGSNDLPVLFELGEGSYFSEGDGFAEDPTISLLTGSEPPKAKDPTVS
A further experiment deals with T8, SPIC (Homo sapiens, UniProt Q8N5J4 1-248).
T8 sequence: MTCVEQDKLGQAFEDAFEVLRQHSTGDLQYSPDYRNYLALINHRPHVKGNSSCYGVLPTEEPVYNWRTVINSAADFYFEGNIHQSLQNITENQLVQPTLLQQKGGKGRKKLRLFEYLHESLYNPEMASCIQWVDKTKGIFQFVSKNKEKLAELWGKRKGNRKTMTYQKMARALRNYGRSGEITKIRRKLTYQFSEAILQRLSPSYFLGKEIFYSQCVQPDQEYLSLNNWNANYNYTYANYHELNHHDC
The conditions noted are these: protein: recombinant; tags: N-terminal GST; dsDNA, one strand shown. The essentials:
as §1

Another experiment concerns the target ELF4 (Homo sapiens, UniProt Q99607 1-663). Particulars: protein: recombinant; tags: N-terminal GST; dsDNA, one strand shown. The procedure, abridged: as §1
The target in a further experiment is T9, ELK4 (Homo sapiens, UniProt P28324-2 1-405).
T9 sequence: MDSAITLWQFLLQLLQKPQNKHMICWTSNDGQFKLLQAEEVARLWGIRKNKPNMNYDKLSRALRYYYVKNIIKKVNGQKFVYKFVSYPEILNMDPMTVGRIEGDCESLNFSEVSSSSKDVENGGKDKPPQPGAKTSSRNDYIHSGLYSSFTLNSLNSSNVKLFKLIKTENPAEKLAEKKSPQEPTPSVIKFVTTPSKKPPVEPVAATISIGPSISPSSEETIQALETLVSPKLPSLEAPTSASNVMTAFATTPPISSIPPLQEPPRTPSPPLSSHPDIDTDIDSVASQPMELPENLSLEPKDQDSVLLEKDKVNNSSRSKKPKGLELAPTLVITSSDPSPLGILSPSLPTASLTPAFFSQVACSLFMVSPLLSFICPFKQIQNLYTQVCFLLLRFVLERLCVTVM
The conditions noted are these: protein: recombinant; tags: N-terminal GST; dsDNA, one strand shown. The procedure, abridged: as §1

The next experiment addresses T10, ETV2 (Homo sapiens, UniProt O00321 1-342).
T10 sequence: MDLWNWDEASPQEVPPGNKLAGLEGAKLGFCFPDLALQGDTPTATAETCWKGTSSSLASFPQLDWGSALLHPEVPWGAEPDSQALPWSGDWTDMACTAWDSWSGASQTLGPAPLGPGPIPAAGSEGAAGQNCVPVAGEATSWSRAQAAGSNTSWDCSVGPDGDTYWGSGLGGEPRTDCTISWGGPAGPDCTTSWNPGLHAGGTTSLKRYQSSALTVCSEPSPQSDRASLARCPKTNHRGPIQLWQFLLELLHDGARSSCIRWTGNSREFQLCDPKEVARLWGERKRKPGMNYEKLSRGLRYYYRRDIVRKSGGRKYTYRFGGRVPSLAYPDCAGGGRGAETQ
The conditions noted are these: protein: recombinant; tags: N-terminal GST; dsDNA, one strand shown. The procedure, abridged:
as §1

Another experiment deals with T11, ELF3 (Homo sapiens, UniProt P78545 1-371).
T11 sequence: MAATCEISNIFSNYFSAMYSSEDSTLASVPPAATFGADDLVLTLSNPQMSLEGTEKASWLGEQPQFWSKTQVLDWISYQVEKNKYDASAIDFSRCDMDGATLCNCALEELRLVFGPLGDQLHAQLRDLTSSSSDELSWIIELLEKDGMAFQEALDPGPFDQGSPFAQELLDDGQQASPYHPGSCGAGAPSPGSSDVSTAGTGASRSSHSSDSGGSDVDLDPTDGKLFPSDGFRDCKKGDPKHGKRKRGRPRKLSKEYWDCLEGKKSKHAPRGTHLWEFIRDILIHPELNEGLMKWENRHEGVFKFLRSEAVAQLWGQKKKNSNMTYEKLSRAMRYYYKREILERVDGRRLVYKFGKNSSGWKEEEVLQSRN
The conditions noted are these: protein: recombinant; tags: N-terminal GST; dsDNA, one strand shown. The essentials:
as §1

The target of a further experiment is CRX (Homo sapiens, UniProt O43186 1-299). Particulars: protein: recombinant; tags: N-terminal GST; dsDNA, one strand shown. The procedure, abridged: as §1
Sequence of CRX (O43186 whole entry): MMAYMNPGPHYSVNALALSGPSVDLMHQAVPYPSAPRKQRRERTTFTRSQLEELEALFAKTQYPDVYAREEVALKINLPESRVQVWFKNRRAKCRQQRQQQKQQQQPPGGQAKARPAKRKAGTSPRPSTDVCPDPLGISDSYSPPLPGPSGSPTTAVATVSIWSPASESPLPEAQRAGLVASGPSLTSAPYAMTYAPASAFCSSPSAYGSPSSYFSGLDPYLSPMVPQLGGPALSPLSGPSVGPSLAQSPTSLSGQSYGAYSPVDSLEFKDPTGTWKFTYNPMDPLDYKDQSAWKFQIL
For another experiment, the target named is ETV1 (Homo sapiens, UniProt P50549 1-477). Particulars: protein: recombinant; tags: N-terminal GST; dsDNA, one strand shown. The procedure, abridged:
as §1

Sequence of ETV1 (P50549 whole entry): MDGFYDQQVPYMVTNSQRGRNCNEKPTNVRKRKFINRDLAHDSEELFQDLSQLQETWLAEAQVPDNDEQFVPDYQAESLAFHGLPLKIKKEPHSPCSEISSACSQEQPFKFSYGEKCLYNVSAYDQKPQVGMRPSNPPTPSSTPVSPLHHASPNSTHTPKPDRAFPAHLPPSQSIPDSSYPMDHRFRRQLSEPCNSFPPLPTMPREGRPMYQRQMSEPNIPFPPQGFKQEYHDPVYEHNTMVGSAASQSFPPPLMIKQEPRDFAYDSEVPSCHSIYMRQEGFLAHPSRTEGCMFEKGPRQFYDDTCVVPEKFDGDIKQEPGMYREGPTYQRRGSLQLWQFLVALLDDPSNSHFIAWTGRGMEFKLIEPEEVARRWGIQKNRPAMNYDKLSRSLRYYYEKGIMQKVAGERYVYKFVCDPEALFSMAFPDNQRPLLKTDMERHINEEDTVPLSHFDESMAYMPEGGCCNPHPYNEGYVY
Sequence of ELF4 (Q99607 whole entry): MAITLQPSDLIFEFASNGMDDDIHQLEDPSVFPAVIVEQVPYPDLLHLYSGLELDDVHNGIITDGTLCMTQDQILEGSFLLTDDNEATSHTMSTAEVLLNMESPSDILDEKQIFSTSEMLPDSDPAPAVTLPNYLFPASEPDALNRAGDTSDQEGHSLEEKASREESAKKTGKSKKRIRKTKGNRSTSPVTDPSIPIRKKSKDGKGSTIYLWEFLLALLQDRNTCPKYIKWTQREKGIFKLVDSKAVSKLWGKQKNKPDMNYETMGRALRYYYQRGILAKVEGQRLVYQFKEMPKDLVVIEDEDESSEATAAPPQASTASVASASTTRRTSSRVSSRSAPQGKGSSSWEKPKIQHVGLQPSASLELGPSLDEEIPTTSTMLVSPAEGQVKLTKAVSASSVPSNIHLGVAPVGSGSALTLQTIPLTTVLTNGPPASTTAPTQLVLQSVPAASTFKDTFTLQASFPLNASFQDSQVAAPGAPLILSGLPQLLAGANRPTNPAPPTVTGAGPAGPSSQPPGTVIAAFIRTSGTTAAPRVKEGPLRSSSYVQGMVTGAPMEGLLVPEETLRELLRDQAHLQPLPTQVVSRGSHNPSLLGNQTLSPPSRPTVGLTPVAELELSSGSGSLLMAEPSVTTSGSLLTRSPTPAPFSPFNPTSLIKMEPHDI
Sequence of ELF1 (P32519 whole entry): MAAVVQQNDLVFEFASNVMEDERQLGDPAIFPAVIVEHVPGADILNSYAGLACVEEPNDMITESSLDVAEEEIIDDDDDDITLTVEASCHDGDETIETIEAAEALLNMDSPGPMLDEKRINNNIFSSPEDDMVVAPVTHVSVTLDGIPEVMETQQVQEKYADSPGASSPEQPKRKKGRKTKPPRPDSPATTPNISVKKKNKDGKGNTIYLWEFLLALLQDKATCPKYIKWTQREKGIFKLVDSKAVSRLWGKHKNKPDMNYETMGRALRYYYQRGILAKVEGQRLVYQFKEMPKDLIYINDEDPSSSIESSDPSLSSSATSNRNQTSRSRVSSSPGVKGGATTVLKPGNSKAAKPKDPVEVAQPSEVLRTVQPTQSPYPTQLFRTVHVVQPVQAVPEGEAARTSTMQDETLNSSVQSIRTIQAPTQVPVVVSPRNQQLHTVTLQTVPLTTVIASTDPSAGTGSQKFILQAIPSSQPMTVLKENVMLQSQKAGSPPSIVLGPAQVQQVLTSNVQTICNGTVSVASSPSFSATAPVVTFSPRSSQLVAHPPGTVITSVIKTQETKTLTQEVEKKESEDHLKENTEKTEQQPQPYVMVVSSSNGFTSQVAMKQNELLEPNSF
Sequence of ETV5 (P41161 whole entry): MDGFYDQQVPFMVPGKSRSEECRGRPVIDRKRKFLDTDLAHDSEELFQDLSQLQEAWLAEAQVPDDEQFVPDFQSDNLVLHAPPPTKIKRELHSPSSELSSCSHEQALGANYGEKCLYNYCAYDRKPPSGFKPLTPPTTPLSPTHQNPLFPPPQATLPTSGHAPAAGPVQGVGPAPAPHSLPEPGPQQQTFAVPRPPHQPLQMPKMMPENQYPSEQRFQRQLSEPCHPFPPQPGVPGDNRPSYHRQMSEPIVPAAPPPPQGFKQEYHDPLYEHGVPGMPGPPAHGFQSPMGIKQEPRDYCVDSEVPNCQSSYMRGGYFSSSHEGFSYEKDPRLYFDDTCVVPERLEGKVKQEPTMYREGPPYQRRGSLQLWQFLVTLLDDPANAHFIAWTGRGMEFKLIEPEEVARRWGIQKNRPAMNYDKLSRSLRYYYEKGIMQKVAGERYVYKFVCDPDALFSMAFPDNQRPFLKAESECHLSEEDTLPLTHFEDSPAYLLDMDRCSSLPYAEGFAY

For the sequence ACCCGC, the binding signal is 1.27 fold enrichment (6-mer frequency, TF over GST control) in the experiment with FLI1; 1.29 fold enrichment (6-mer frequency, TF over GST control) with ELK1; 1.35 fold enrichment (6-mer frequency, TF over GST control) with GABPA; 1.21 fold enrichment (6-mer frequency, TF over GST control) with ERG; 1.33 fold enrichment (6-mer frequency, TF over GST control) with ELF1; 1.2 fold enrichment (6-mer frequency, TF over GST control) with EHF. For the same sequence, the binding signal with SPI1 is 1.32 fold enrichment (6-mer frequency, TF over GST control); with SPIB, 1.27 fold enrichment (6-mer frequency, TF over GST control); in the experiment with ELK3 it was 1.32 fold enrichment (6-mer frequency, TF over GST control); with FEV, 1.24 fold enrichment (6-mer frequency, TF over GST control); with ETV5, 1.24 fold enrichment (6-mer frequency, TF over GST control); with HSF1, 1.13 fold enrichment (6-mer frequency, TF over GST control). Further, the binding signal is 1.16 fold enrichment (6-mer frequency, TF over GST control) with SPIC; 1.35 fold enrichment (6-mer frequency, TF over GST control) with ELF4; 1.39 fold enrichment (6-mer frequency, TF over GST control) with ELK4; 1.24 fold enrichment (6-mer frequency, TF over GST control) with ETV2; 1.15 fold enrichment (6-mer frequency, TF over GST control) with ELF3; 1.1 fold enrichment (6-mer frequency, TF over GST control) with CRX. Also, the binding signal in the experiment with ETV1 was 1.27 fold enrichment (6-mer frequency, TF over GST control).
